Out of some 1,800 compounds screened, about 710 (39%) were called active. Not shown: some 28% with an inconclusive outcome. The list is a sample of the results. Measured potencies and affinities stand elsewhere. Unmarked numbers belong to inactive results.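 The calls were made as follows: active = luciferase signal rise whose fitted curve crosses a set activity limit at or below the top valid tested dose; inconclusive = flat fit with 30 to 70% rise, or poor fit; inactive = signal falling, flat within 30%, or crossing above top dose.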
Assay: reporter signal increase, D54 LucT cells – cell-based, luminescence, cherry pick, counter-screen for N-linked glycosylation inhibitor project, dose response (AID 624404);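 also: 0% = median neutral control signal and 100% = twice that signal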
Details: D54 LucT luciferase reporter counterscreen, 24 h; series mostly up to 19.5 µM; activity increase (luciferase signal): at the top concentration

| SMILES | activity increase (luciferase signal) |
| --- | --- |
| CCOc1cc(/C=C/C(=O)c2ccc(C)cc2)ccc1OCC(=O)N(C)C | 47.5% |
| O=C(Nc1cccc(-n2cnnn2)c1)c1cc(Cl)ccc1Cl | 19.6% |
| c1ccc(CN2CCC(Nc3nc(-c4cccnc4)nc4ccccc34)CC2)cc1 | -28.2% |
| Cn1nc(-c2ccc(N3CCOCC3)c(NS(=O)(=O)c3ccccc3)c2)c2ccccc2c1=O | 31.8% |
| CCc1ccc(N2CC(C(=O)Nc3ccccc3N3CCCC3)CC2=O)cc1 (configuration not stated) | 18.3% |
| COc1ccc(N2CC(C(=O)Nc3cc(C(F)(F)F)ccc3N3CCCC3)CC2=O)c(OC)c1 (configuration not stated) | 11.6% |
| COc1ccc2nc3n(c(=O)c2c1)-c1cc2ccccc2cc1C(=O)NC3Cc1ccccc1 (configuration not stated) | -29.2% |
| COc1cccc(/C=N/NC(=O)c2[nH]nc3c2CCc2ccccc2-3)c1 | 19.5% |
| Cc1ccc(C(c2cc(Cl)c3cccnc3c2O)N2CCN(C)CC2)cc1 (configuration not stated) | -2.86% |
| Cc1nc2c3cc(F)ccc3n(CCN3CCCCC3)c2s1 | 14.4% |
| COc1ccc(F)cc1C1=CC(=O)C[C@H](c2ccc3c(c2)OCO3)C1 | 32.4% |
| CN1C/C(=C\c2ccc(N3CCOCC3)cc2)C(=O)/C(=C/c2ccc(N3CCOCC3)cc2)C1 | -37.8% |
| COc1cc(-c2nc(-c3ccccc3)c(-c3cccs3)[nH]2)cc(OC)c1O | 26.6% |
| Cc1noc(C)c1COc1ccccc1C(=O)N1CCN(c2cccc(C(F)(F)F)c2)CC1 | 25.9% |
| CN(C)c1ccc(/C=C/c2cc[n+](C)c3ccccc23)cc1 | -17.1% |
| COc1ccc(C2C(C(=O)Nc3cc(OC)c(OC)c(OC)c3)c3ccccc3C(=O)N2C)cc1 (configuration not stated) | -0.8% |
| Cn1cc(/C=N/n2cnc3scc(-c4ccc(Cl)cc4)c3c2=O)c2ccccc21 | -4.96% |
| Cc1[nH][nH]c(=O)c1C(c1ccc(-c2ccc(Cl)c(Cl)c2)o1)c1c(C)[nH][nH]c1=O | 11% |
| COc1cccc(OCC(O)CN2CCN(CCN3C(=O)c4cccc5cccc(c45)C3=O)CC2)c1 (configuration not stated) | 1.12% |
| Cc1ccccc1OCC(O)CN1CCN(CCN2C(=O)c3cccc4cccc(c34)C2=O)CC1 (configuration not stated) | -2.69% |
| CC(C)CCN(C(=O)Cc1ccc(Cl)c(Cl)c1)c1c(N)n(Cc2ccccc2)c(=O)[nH]c1=O | 6.92% |
| CCN(CC)c1ccc(/C=C/c2cccc[n+]2C)c(OC)c1 | -53.2% |
| O=C(Cn1cnc2c(NCc3ccccc3)ncnc21)NCc1ccccc1 | 38.4% |
| CC(=O)c1ccc(Nc2c3c(nc4ccccc24)CCCC3)cc1 | 32.1% |
| COc1ccc(Nc2nc(N3CCCC3)nc3ccccc23)c(OC)c1 | -0.901% |
| CCOc1ccccc1C1CC(=O)Nc2cc3c(cc21)OCO3 (configuration not stated) | 35.4% |

| SMILES | activity increase (luciferase signal) |
| --- | --- |
| Cc1ccc(C)c(N2CCN(c3cnn(-c4nc5ccccc5s4)c(=O)c3Cl)CC2)c1 | 36.1% |
| CC(C)(C)c1ccc(C(=O)O/N=C(\N)Cc2cccs2)cc1 | 40.3% |
| O=C(CCl)Nc1cn(-c2ccccc2)nc1-c1ccc(F)cc1 | -69.3% |
| CC1=CC(C)[C@H](/C=N/n2c(=O)[nH]c3c([nH]c4ccc(Br)cc43)c2=O)C(C)C1 (some centres not stated) | 9.8% |
| COc1ccc(-c2nn(C)c(=O)c3ccccc23)cc1NS(C)(=O)=O | 57.1% |
| CC=Cc1cc2c(c(=O)o1)C(=O)C(O)C(C)O2 (configuration not stated) | 40.1% |
| Cc1noc(C)c1COc1ccc(C(=O)NNC(=O)c2ccccc2F)cc1 | 70.6% |
| Cc1ccc(OCCOC(=O)c2c(-c3ccccc3)noc2C)cc1 | 13.6% |
| N#CCC(CNc1ncc(C(F)(F)F)cc1Cl)OC(=O)c1ccc(Cl)cc1Cl (configuration not stated) | 13.4% |
| C/C(=N/NC(=O)c1cccs1)c1ccc(NC(=O)COc2ccc(Cl)cc2Cl)cc1 | 13.5% |
| CCOc1ccc(Br)cc1C1=NN(C(C)=O)C(c2ccc([N+](=O)[O-])s2)O1 (configuration not stated) | 30% |
| COc1ccc(S(=O)(=O)Nc2cc3c(cc2C(C)=O)OCO3)cc1 | 40.6% |
| CN(C)S(=O)(=O)c1ccc(N2CCCC2)c(C(=O)Nc2cccc(F)c2)c1 | 17.2% |
| O=C(Nc1cccc(F)c1)c1cc(S(=O)(=O)N2CCOCC2)ccc1N1CCCC1 | 5.41% |
| CN(C)S(=O)(=O)c1ccc(N2CCCC2)c(C(=O)Nc2ccccc2)c1 | 4.45% |
| CC1=C(n2ccnc2)CCC1=O | 20.5% |
| O=C1CC(c2ccccc2F)c2cc3c(cc2N1)CCC3 (configuration not stated) | 32.1% |
| CC(C)(C)c1nnc2sc(SCC(=O)c3ccc4c(c3)OCCO4)nn2c1=O | -0.962% |
| CN(C)CCc1cc2c(c3c1ccc1ccccc13)OCO2 | -9.59% |
| COc1ccccc1C1CC(=O)Nc2cc3c(cc21)OCCO3 (configuration not stated) | 7.01% |
| COC(=O)c1sc(N)c(C(=O)OC)c1COC(=O)c1c(C)noc1C | 41.7% |
| Cc1[nH]c2ccc(C(=O)OC(C)C(=O)NCc3ccccc3)cc2c1C (configuration not stated) | 20.7% |
| COc1cccc(-c2nc(N3CCN(C)CC3)c3ccccc3n2)c1O | 30.5% |
| O=C(CNc1cccc2ccccc12)N/N=C/C(Br)=C/c1ccccc1 | 33.3% |
| O=C(N/N=C/C(Br)=C/c1ccccc1)c1cc(-c2ccco2)[nH]n1 | 31.3% |
| Cc1nc2c3cc(F)ccc3n(Cc3ccc(F)cc3)c2s1 | 23.6% |

| SMILES | activity increase (luciferase signal) |
| --- | --- |
| CCCn1nc(C(=O)N2CC(=O)Nc3ccccc32)c2ccccc2c1=O | 30.2% |
| CCOc1ccc2nc(NCCNC(=O)Nc3cccc(C)c3)c(C#N)cc2c1 | 12.9% |
| COc1ccc2nc(SCC(=O)NC3CCCC3)c(C)cc2c1 | 34.9% |
| OCCNc1c2ccccc2nc2ccccc12 | -24% |
| Cc1cc(/C=C2\Sc3ccccc3N2C)cc(C)[n+]1CC1CCCO1 (configuration not stated) | -30.6% |
| CC(C)CC(NC(=O)c1ccc(Cl)cc1)C(=O)OCC(=O)c1ccc2c(c1)NC(=O)CO2 (configuration not stated) | 19.6% |
| CC[C@H](C)[C@H](NC(=O)c1ccc(Cl)cc1)C(=O)OCC(=O)c1ccc2c(c1)NC(=O)CO2 | -25.4% |
| COc1ccc(C(=O)C=Cc2ccc(OCc3ccccc3)c(OC)c2)cc1OC | 45.9% |
| O=C(/C=C/c1cccnc1)c1ccc(F)c(F)c1 | 12.5% |
| CNc1ccc(Br)cc(C(=O)/C=C/c2ccc(Cl)cc2Cl)c1=O | 11.2% |
| C=CCn1cccc(/C=C/C(=O)c2ccc(C(C)(C)C)cc2)c1=S | -49.2% |
| Cc1ccc(-c2nn(-c3ccccc3)cc2NC(=O)CCl)cc1 | -50% |
| Cc1ccc(C(=O)CSc2nn3c(=O)c(C(C)(C)C)nnc3s2)cc1 | 23.5% |
| CN(C)C(=O)c1cccc(-c2cnc3c(NC=O)cc(-c4ccccc4Cl)cn23)c1 | 51.8% |
| Nc1ccc(-c2cc(NC=O)c3ncc(-c4cccc(C(F)(F)F)c4)n3c2)cn1 | 7.33% |
| COc1ccc(F)cc1-c1cc(NC(C)=O)c2ncc(-c3cc(OC)c(OC)c(OC)c3)n2c1 | -10.8% |
| COc1ccccc1-c1cc(NC=O)c2ncc(-c3cccc(C(C)=O)c3)n2c1 | -15.7% |
| CCOc1cc(S(=O)(=O)NCc2ccc(OC)cc2)c(OCC)cc1-n1cnnn1 | 29% |
| Oc1ccc(N=Nc2ccccc2)o1 | 15.2% |
| O=C(Nc1cccc(C(F)(F)F)c1)c1sc(Cl)nc1C(F)(F)F | -21.3% |
| CC(C)c1ccc(NC(=O)[C@@H](NC(=O)N2CC(=O)Nc3ccccc32)C(C)C)cc1 | 49.1% |
| O=C(CNC(=O)N1CC(=O)Nc2ccccc21)NCCCc1ccccc1 | 37.6% |
| Cn1ncc2c(O/N=C(\N)c3ccc(C(F)(F)F)cc3)ncnc21 | 9.8% |
| CC(/C=N/NC(=O)c1cc(-c2ccc(C)s2)[nH]n1)=C\c1ccccc1 | 57% |
| CN(C)CCCN1C(=O)c2cccc3cccc(c23)C1=O | 66.1% |
| Cc1cc(NC(=O)COC(=O)c2ccc(S(=O)(=O)N3CCCc4ccccc43)cc2)no1 | -2.94% [at 5 µM] |

| SMILES | activity increase (luciferase signal) |
| --- | --- |
| CCOc1ccccc1C1CC(=O)Nc2cc3c(cc21)OCCO3 (configuration not stated) | -7.85% |
| CCOC(=O)Cc1csc(/N=C/c2c(O)n(-c3ccc(C)c(C)c3)c(=O)c3ccccc23)n1 | 48.7% |
| Cc1cc(O)c(NC(=O)c2cc([N+](=O)[O-])ccc2Cl)cc1C | 5.97% |
| CC(=O)Nc1sc(C)c(C)c1C(=O)OCC(=O)Nc1cccc(C)c1 | 35.9% |
| CC(=O)Nc1sc(C)c(C)c1C(=O)OCC(=O)N(CC(C)C)c1c(N)n(Cc2ccccc2)c(=O)[nH]c1=O | -15.8% |
| O=C1c2cccc3cccc(c23)C(=O)N1CC1CCN(CC(O)COCc2ccc3c(c2)OCO3)CC1 (configuration not stated) | -18.8% |
| CN(C)c1ccc(C(C[N+](=O)[O-])c2c(N)n(C)c(=O)n(C)c2=O)c(F)c1C#N (configuration not stated) | -29.9% |
| Cc1ccc(-c2cnc(C3CC3)o2)cc1S(=O)(=O)Nc1ccccc1 | 28.3% |
| COc1ccc(Oc2ccc(/C=C/C(=O)c3cccc(OC)c3)cc2[N+](=O)[O-])cc1 | -28.9% |
| CCNc1ccc(Br)cc(C(=O)/C=C/c2ccc(Cl)cc2)c1=O | -4.89% |
| Cc1[nH]nc2c1C(c1cccc(O)c1)C1=C(CC(C)(C)CC1=O)N2 (configuration not stated) | -7.35% |
| COc1ccc(CCn2c(=N)c(C(=O)NCc3ccco3)cc3c(=O)n4ccccc4nc32)cc1OC | -3.36% |
| O=C(NCCc1ccc(F)cc1)c1coc(=O)c(Br)c1 | 14.3% |
| Cc1cc(NC(=O)CSc2nc(-c3ccco3)cc(C(F)(F)F)n2)no1 | 26.8% |
| Cc1cccc2[nH]c3c(N4CCC5(CC4)OCCO5)ncnc3c12 | 17% |
| COC(=O)c1cc(=O)n(Cc2ccc3c(c2)OCO3)c(=Nc2ccc(F)c(Cl)c2)s1 | -55.3% |
| COc1ccc(CNC(=O)C2Cc3c(-c4ccc5c(c4)OCO5)ccnc3O2)cc1OC (configuration not stated) | 41.1% |
| COc1ccc(-c2nc3c(C(=O)NCCN(C)C)cccc3c3ccccc23)cc1 | 22.2% |
| COc1cccc2nc3c(C(=O)NCCN(C)C)cccc3cc12 | -3.74% |
| CCN(c1ccccc1)S(=O)(=O)c1ccc(C(=O)NC2CCN(Cc3ccccc3)CC2)cc1 | -0.543% |
| Nc1nc(=S)c2ncn(C3OC(CO)C(O)C3O)c2[nH]1 (configuration not stated) | 23.6% |
| O=C1CCCN1c1ccc(S(=O)(=O)Nc2ccc3c(c2)OCCO3)cc1 | 35.6% |
| COC(=O)c1ccc(S(=O)(=O)N2CCc3ccccc32)cc1 | 47.4% |
| COC(=O)Nc1ccc(S(=O)(=O)N2CCCc3ccccc32)cc1 | -15.6% |

From PubChem BioAssay AID624404 (Broad Institute, 2012)
